Assay results as given in PubChem BioAssay AID463173 (ICCB-Longwood Screening Facility, Harvard Medical School, 2010).
The whole screen tested about 52,000 compounds, of which about 4,300 (8.3%) were called active. What follows is part of a selection rich in actives, with near analogues and random picks from the rest. Unmarked numbers belong to inactive results. No stated cut-off is given here; in the data, active means survival mostly below about 52% (no sharp cut-off); inactive means mostly above about 56%.

Test system: DeltatarO mutant
Experiment: growth inhibition of S. aureus wild type versus tarO mutant, primary screen, teichoic acid synthesis inhibitors, RN4220, OD600 (AID 463173)
Settings: OD600, 18 h, hits give low values, screened at 18.75 µg/mL (by protocol)

Row | SMILES | survival
1 | CNC(=O)c1c(-c2ccccc2)oc2ccc(OC)cc12 | 90%
2 | Cc1ccc(Cn2c(C(=O)Nc3ccc(Cl)cc3)cc3sccc32)cc1 | 112%
3 | Cc1ccc(-c2nc(N3CCCC(C)C3)c3ccccc3n2)cc1 (centres undefined) | -2% (active)
4 | Cc1cccc(-c2noc(CNC(=O)c3ccccc3Br)n2)c1 | 72%
5 | COc1ccc(CNC(=O)c2ccc3c(c2)N(Cc2cc(C)ccc2C)C(=O)CS3)cc1 | 59%
6 | CC(=O)Nc1cc(NC(C)=O)cc(-c2nc3ccccc3[nH]2)c1 | 83%
7 | COc1ccccc1CNS(=O)(=O)c1ccc(-c2cc(C(F)(F)F)on2)s1 | 102%
8 | Cc1nc2nc(NCc3ccc(Br)cc3)[nH]n2c(=O)c1Cc1ccccc1 | 39% (active)
9 | Cc1noc(-c2ccc(NCc3ccccc3)c([N+](=O)[O-])c2)n1 | 66%
10 | CCN(CC)S(=O)(=O)c1cccc2nsnc12 | 79%
11 | COc1ccc(C(C)=O)cc1CSc1nc(NCc2ccc(Cl)cc2)c2ccccc2n1 | 8% (active)
12 | O=C(Nc1nnc(S(=O)(=O)N2CCCCCC2)s1)c1ccc(Cl)cc1 | 62%
13 | COC(=O)c1ccccc1NC(=O)C1=C(C)C(=O)OC12CCC(C)CC2 (centres undefined) | -23% (active)
14 | O=C(CCCN1C(=O)c2cccnc2Oc2ccc(Cl)cc21)NCc1ccc(F)cc1 | 90%
15 | COc1ccc(CCn2c(=O)c3cccnc3n(CC(=O)Nc3c(C)cccc3C)c2=O)cc1OC | 90%
16 | Cc1cc(N2CCN(C)CC2)nc2ccc(NC(=O)Nc3ccccc3Br)cc12 | 84%
17 | COc1ccc(OCC(=O)Nc2nnc(S(=O)(=O)N3CCCCCC3)s2)cc1 | 76%
18 | C/C=C1\NC(=S)N(Cc2ccccc2)C1=O | 84%
19 | Cc1cc(SCC(=O)NCc2ccc(Cl)cc2)nc(=O)[nH]1 | 86%
20 | COc1ccc(-c2nsc(NC(=O)c3oc4cc(C)c(C)cc4c3C)n2)cc1 | 67%
21 | CCc1ccc(C(=O)CSc2nc(-c3ccccc3)nc3c2CCCC3)cc1 | 60%
22 | CCc1ccc2[nH]cc(S(=O)(=O)c3ccc(C(C)C)cc3)c(=O)c2c1 | 62%

Row | SMILES | survival
23 | COc1cccc(N2CCN(C(=O)CCCn3c(=O)[nH]c4ccc(Br)cc4c3=O)CC2)c1 | 53%
24 | O=C(c1ccco1)N1CCN(c2ncnc3sc4c(c23)CCC4)CC1 | 36% (active)
25 | Nc1nnc(SCC(=O)C2CC2)s1 | 80%
26 | Cc1cc(C)c2sc(N(Cc3cccnc3)C(=O)CCOc3ccccc3)nc2c1 | 115%
27 | COc1ccc(NC(=O)c2csnn2)cc1Cl | 86%
28 | COc1ccccc1OCC(=O)NCC1(N(C)C)CCCCC1 | 91%
29 | Cc1ccnc(NC(c2cc(C)ccc2O)c2ccc3cccnc3c2O)c1 (centres undefined) | 4% (active)
30 | CCOCCCNC(=O)c1c(NC(=O)c2cc(=O)c3ccccc3o2)sc2c1CCC2 | 48%
31 | Cc1ccc(Cn2c(C(=O)O)c(CNCc3ccc(C)o3)c3ccc(C)cc32)cc1 | 52%
32 | COc1ccc2c(c1)c1c(c(=O)n(Cc3ccccc3)c(=O)n1CC(=O)NCc1ccccc1Cl)n2C | 72%
33 | Cc1ccc(Cn2c(CO)cnc2SCC(=O)NCc2ccccc2Cl)cc1 | 73%
34 | CCOC(=O)CSc1nc2c(sc3ccccc32)c(=O)n1CCO | -5% (active)
35 | CCn1c(=O)c2cc(C(=O)NCCc3ccc(Cl)cc3)sc2c2ccccc21 | 76%
36 | Cc1cc(C)cc(-n2c(SCC(=O)N3CCCCCC3)nc3c([nH]c4ccccc43)c2=O)c1 | 94%
37 | CC(=O)c1cccc(NC(=O)C2=CC(c3ccc4c(c3)OCO4)=NS(=O)(=O)N2C)c1 | 72%
38 | Cc1ccc(NC(=O)[C@H](Cc2ccccc2)N2Cc3ccccc3C2=O)cc1F | 84%
39 | NC(=O)CC(c1ccccc1)c1ccc2c(c1)OCO2 (centres undefined) | 97%
40 | Cc1cc(C)c(S(=O)(=O)Nc2cc(-c3cn4ccccc4n3)ccc2C)cc1C | 56%
41 | COc1cccc(N2CCN(C(=O)CCc3c(C)nc4c(c3C)c(=O)n(C)c(=O)n4C)CC2)c1 | 98%
42 | CCN(C(=O)Cc1nc(-c2ccc(OC)cc2)no1)c1cccc(Cl)c1 | 83%
43 | O=C(NCCSc1c[nH]c2ccccc12)c1ccc(Cl)cc1 | 47% (active)
44 | COc1ccc(C(=O)/C=C\Nc2ccc(S(=O)(=O)N=C(N)N)cc2)cc1OC | 76%
